About 79,000 compounds went through this panel and 15% of them were active in at least one assay; those are over-represented in the sample as a whole. Activity calls are given as the source filed them. Rule as the data show it: active = growth inhibition above about 70%; inactive = the rest.
Columns and labels:
[1] = NCI Yeast Anticancer Drug Screen. Data for the rad52 strain (AID 147);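 also: 0% = growth of vehicle-treated control cultures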; details: S. cerevisiae rad52 mutant growth inhibition, stronger effect = higher value
Procedure, shortened: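 Genetically altered yeast (DNA damage repair defect) treated with compound; inhibition calculated relative to vehicle.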

[2] = NCI Yeast Anticancer Drug Screen. Data for the rad50EPP+ strain (AID 151);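 also: 0% = growth of vehicle-treated control cultures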; details: S. cerevisiae rad50 mutant strain, stronger effect = higher value
Procedure, shortened: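 Strain rad50EPP+; compound exposure; % growth inhibition vs vehicle.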

[3] = NCI Yeast Anticancer Drug Screen. Data for the mgt1 strain (AID 153); details: S. cerevisiae mgt1 mutant growth inhibition, stronger effect = higher value
Procedure, shortened: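 Read-out: yeast growth inhibition vs vehicle control. Strain mgt1, drawn from a panel altered in DNA damage repair or cell cycle control.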

[4] = NCI Yeast Anticancer Drug Screen. Data for the rad50 strain (AID 155);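 also: 0% = growth of vehicle-only cultures of the same strain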; details: S. cerevisiae rad50 strain growth inhibition, stronger effect = higher value
Procedure, shortened: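 A DNA repair-deficient yeast mutant serves as the test organism; compound-induced growth inhibition is calculated against vehicle-treated cells.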

[5] = NCI Yeast Anticancer Drug Screen. Data for the mec2-1 strain (AID 157); details: S. cerevisiae mec2-1 strain, stronger effect = higher value
Procedure, shortened: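 Cells of the genetically defined mec2-1 yeast strain are incubated with test compound. Inhibition of growth is calculated against vehicle-treated controls.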

[6] = NCI Yeast Anticancer Drug Screen. Data for the rad14 strain (AID 159);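 also: 0% = growth of vehicle-treated control cultures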; details: S. cerevisiae rad14 strain growth inhibition, stronger effect = higher value
Procedure, shortened: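 Vehicle-treated cultures served as the baseline for growth inhibition of a DNA repair-mutant yeast strain exposed to each compound.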

[7] = NCI Yeast Anticancer Drug Screen. Data for the sgs1 mgt1 strain (AID 161);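 also: 0% = growth of cultures given vehicle only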; details: S. cerevisiae sgs1 mgt1 strain, stronger effect = higher value
Procedure, shortened: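 Test agents were incubated with a DNA-repair-mutant yeast strain. Growth was then read and compared against vehicle-treated controls.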

[8] = NCI Yeast Anticancer Drug Screen. Data for the CLN2oe strain (AID 163);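 also: 0% = growth of vehicle-only control cultures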; details: S. cerevisiae CLN2oe strain, stronger effect = higher value
Procedure, shortened: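 Strain altered in cell-cycle control, incubated with compound; growth compared to solvent-treated controls.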

[9] = NCI Yeast Anticancer Drug Screen. Data for the cln2 rad14 strain (AID 165);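 also: 0% = growth equal to vehicle treated cultures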; details: S. cerevisiae cln2 rad14 strain, stronger effect = higher value
Procedure, shortened: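 The screen exposed genetically defined yeast (cln2 rad14) to test compounds and scored growth inhibition relative to vehicle-treated controls.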

[10] = NCI Yeast Anticancer Drug Screen. Data for the bub3 strain (AID 167); details: S. cerevisiae bub3 mutant strain, stronger effect = higher value
Procedure, shortened: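 Inhibition values come from growth of compound-treated mutant yeast normalised to vehicle-treated controls.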

[11] = NCI Yeast Anticancer Drug Screen. Data for the wt2 strain (AID 169);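 also: 0% = growth of vehicle-treated yeast cultures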; details: S. cerevisiae wt2 strain growth inhibition, stronger effect = higher value
Procedure, shortened: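 Steps: yeast strain treated with compound; growth recorded; inhibition calculated relative to cultures given vehicle alone.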

[12] = NCI Yeast Anticancer Drug Screen. Data for the mlh1 strain (AID 171);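 also: 0% = growth of vehicle-treated control cultures of the same strain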; details: S. cerevisiae mlh1 strain growth inhibition, stronger effect = higher value
Procedure, shortened: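 Yeast screen: mutant strain plus compound, growth scored against vehicle control wells.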

[13] = NCI Yeast Anticancer Drug Screen. Data for the sgs1 strain (AID 173);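 also: 0% = growth of vehicle-only control cultures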; details: S. cerevisiae sgs1 mutant, stronger effect = higher value
Procedure, shortened: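 Inhibition of yeast growth served as the measure. The mutant strain was treated with each compound, and growth was normalised to cultures receiving vehicle alone.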

[14] = NCI Yeast Anticancer Drug Screen. Data for the mlh1 rad18 strain (AID 175); details: S. cerevisiae mlh1 rad18 strain growth inhibition, stronger effect = higher value
Procedure, shortened: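 Compound-treated yeast growth, normalised to vehicle controls. Strain bears defined DNA repair mutations.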

[15] = NCI Yeast Anticancer Drug Screen. Data for the rad18 strain (AID 177); details: S. cerevisiae rad18 mutant growth inhibition, stronger effect = higher value
Procedure, shortened: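 Inhibition values reflect reduced yeast growth compared with vehicle-treated controls, using a strain engineered with a DNA damage repair defect.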

[16] = NCI Yeast Anticancer Drug Screen. Data for the wt1 strain (AID 149);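 also: 0% = growth of vehicle-treated wt1 cultures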; details: S. cerevisiae wt1 strain (SPY 50644) growth inhibition, stronger effect = higher value
Procedure, shortened: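 Vehicle-normalised growth inhibition; strain wt1; compound exposure.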

[17] = at 5.0 µM (retest, dose inferred, filed as 0.5)
[18] = at 50.0 µM (retest, dose inferred, filed as 5.0)

Measured: growth inhibition

CCOC1Oc2ccccc2-c2nc(N)ncc21 (centres undefined)
active: [4]; [18] 75% | [4]; at 50.0 µM 88.3% | [5]; at 50.0 µM 85.4% | [7]; [18] 85% | [14]; [18] 76%
inactive: [1]; at 1.2 µM 7% | [1]; at 3.7 µM 6% | [1]; at 11.0 µM 3% | [1]; at 33.0 µM 3% | [1]; at 100.0 µM -5% | [2]; at 1.2 µM 0% | [2]; at 3.7 µM -1% | [2]; at 11.0 µM -5% | [2]; at 33.0 µM -3% | [2]; at 100.0 µM -12% | [3]; at 1.2 µM -2% | [3]; at 3.7 µM 10% | [3]; at 11.0 µM 4% | [3]; at 33.0 µM 9% | [3]; at 100.0 µM 6% | [4]; at 1.2 µM -2% | [4]; at 3.7 µM -13% | [4]; [17] 17% | [4]; at 11.0 µM -5% | [4]; at 33.0 µM 0% | [4]; at 100.0 µM -33% | [5]; at 1.2 µM 13% | [5]; at 3.7 µM 6% | [5]; [17] 3% | [5]; at 11.0 µM -2% | [5]; at 33.0 µM -8% | [5]; [18] 39% | [5]; at 100.0 µM -15% | [6]; at 1.2 µM -3% | [6]; at 3.7 µM -5% | [6]; at 11.0 µM -4% | [6]; at 33.0 µM -1% | [6]; at 100.0 µM -4% | [7]; [17] 10% | [7]; at 50.0 µM -4.55% | [8]; at 1.2 µM 7% | [8]; at 3.7 µM 4% | [8]; at 11.0 µM -14% | [8]; at 33.0 µM -27% | [8]; at 100.0 µM 1% | [9]; [17] 22% | [9]; [18] 37% | [9]; at 50.0 µM -20.9% | [10]; at 1.2 µM 4% | [10]; at 3.7 µM -7% | [10]; [17] 2% | [10]; at 11.0 µM -12% | [10]; at 33.0 µM -5% | [10]; [18] 23% | [10]; at 50.0 µM -16.8% | [10]; at 100.0 µM -9% | [11]; at 1.2 µM -3% | [11]; at 3.7 µM -7% | [11]; at 11.0 µM -7% | [11]; at 33.0 µM -2% | [11]; at 100.0 µM -10% | [12]; at 1.2 µM 11% | [12]; at 3.7 µM 16% | [12]; at 11.0 µM 1% | [12]; at 33.0 µM 4% | [12]; at 100.0 µM -1% | [13]; at 1.2 µM 3% | [13]; at 3.7 µM 11% | [13]; at 11.0 µM 5% | [13]; at 33.0 µM -9% | [13]; at 100.0 µM -9% | [14]; [17] 12% | [14]; at 50.0 µM -21.9% | [15]; at 1.2 µM 4% | [15]; at 3.7 µM 7% | [15]; at 11.0 µM -1% | [15]; at 33.0 µM 3% | [15]; at 100.0 µM -2%

O=c1ccc2ccccc2c2ccccc12
inactive: [1]; at 1.2 µM -49% | [1]; at 3.7 µM -33% | [1]; at 11.0 µM 52% | [16]; at 1.2 µM -17% | [16]; at 3.7 µM 18% | [2]; at 1.2 µM -4% | [2]; at 3.7 µM 13% | [2]; at 11.0 µM 46% | [4]; at 1.2 µM -13% | [4]; at 3.7 µM 7% | [4]; [17] -2% | [4]; at 11.0 µM 66% | [5]; at 1.2 µM -3% | [5]; at 3.7 µM 22% | [5]; [17] 1% | [7]; [17] 6% | [8]; at 1.2 µM 20% | [8]; at 3.7 µM 25% | [9]; [17] 5% | [10]; at 1.2 µM 5% | [10]; at 3.7 µM 47% | [10]; [17] 50% | [11]; at 1.2 µM -27% | [11]; at 3.7 µM 2% | [11]; at 11.0 µM 69% | [12]; at 1.2 µM 15% | [12]; at 3.7 µM 55% | [14]; [17] 39% | [15]; at 1.2 µM -4% | [15]; at 3.7 µM -3%
active: [1]; at 33.0 µM 97% | [1]; at 100.0 µM 99% | [16]; at 11.0 µM 76% | [16]; at 33.0 µM 98% | [16]; at 100.0 µM 99% | [2]; at 33.0 µM 95% | [2]; at 100.0 µM 99% | [4]; at 33.0 µM 97% | [4]; [18] 98% | [4]; at 50.0 µM 90.9% | [4]; at 100.0 µM 97% | [5]; at 11.0 µM 82% | [5]; at 33.0 µM 99% | [5]; [18] 99% | [5]; at 50.0 µM 93.9% | [5]; at 100.0 µM 100% | [7]; [18] 98% | [7]; at 50.0 µM 91.6% | [8]; at 11.0 µM 87% | [8]; at 33.0 µM 100% | [8]; at 100.0 µM 100% | [9]; [18] 99% | [9]; at 50.0 µM 90.4% | [10]; at 11.0 µM 88% | [10]; at 33.0 µM 98% | [10]; [18] 99% | [10]; at 50.0 µM 90.6% | [10]; at 100.0 µM 98% | [11]; at 33.0 µM 98% | [11]; at 100.0 µM 99% | [12]; at 11.0 µM 83% | [12]; at 33.0 µM 99% | [12]; at 100.0 µM 99% | [14]; [18] 99% | [14]; at 50.0 µM 90.9% | [15]; at 11.0 µM 76% | [15]; at 33.0 µM 97% | [15]; at 100.0 µM 97%

CN(C)c1ccc(N=Nc2ccncc2)cc1
active: [1]; at 100.0 µM 71% | [4]; at 50.0 µM 82.3% | [4]; at 100.0 µM 77% | [7]; at 50.0 µM 70.6% | [10]; at 33.0 µM 78% | [10]; [18] 73% | [10]; at 50.0 µM 86.5% | [10]; at 100.0 µM 86%
inactive: [1]; at 1.2 µM 1% | [1]; at 3.7 µM 1% | [1]; at 11.0 µM 15% | [1]; at 33.0 µM 33% | [16]; at 1.2 µM -7% | [16]; at 3.7 µM -3% | [16]; at 11.0 µM -1% | [16]; at 33.0 µM -1% | [16]; at 100.0 µM 40% | [3]; at 1.2 µM -2% | [3]; at 3.7 µM 12% | [3]; at 11.0 µM 31% | [3]; at 33.0 µM 35% | [3]; at 100.0 µM 49% | [4]; at 1.2 µM 8% | [4]; at 3.7 µM 11% | [4]; [17] -86% | [4]; at 11.0 µM 31% | [4]; at 33.0 µM 55% | [4]; [18] 27% | [5]; at 1.2 µM -2% | [5]; at 3.7 µM 7% | [5]; [17] -41% | [5]; at 11.0 µM 19% | [5]; at 33.0 µM 18% | [5]; [18] -3% | [5]; at 50.0 µM 53.1% | [5]; at 100.0 µM 67% | [6]; at 1.2 µM 9% | [6]; at 3.7 µM 31% | [6]; at 11.0 µM 51% | [6]; at 33.0 µM 47% | [6]; at 100.0 µM 52% | [7]; [17] -19% | [7]; [18] 32% | [8]; at 1.2 µM 13% | [8]; at 3.7 µM 22% | [8]; at 11.0 µM 37% | [8]; at 33.0 µM 38% | [8]; at 100.0 µM 36% | [9]; [17] -36% | [9]; [18] 2% | [9]; at 50.0 µM 37.1% | [10]; at 1.2 µM 4% | [10]; at 3.7 µM 22% | [10]; [17] -13% | [10]; at 11.0 µM 60% | [11]; at 1.2 µM 3% | [11]; at 3.7 µM 7% | [11]; at 11.0 µM 22% | [11]; at 33.0 µM 23% | [11]; at 100.0 µM 20% | [12]; at 1.2 µM 7% | [12]; at 3.7 µM 11% | [12]; at 11.0 µM 29% | [12]; at 33.0 µM 42% | [12]; at 100.0 µM 47% | [13]; at 1.2 µM 15% | [13]; at 3.7 µM 41% | [13]; at 11.0 µM 63% | [13]; at 33.0 µM 67% | [13]; at 100.0 µM 68% | [14]; [17] -82% | [14]; [18] 4% | [14]; at 50.0 µM 67.7% | [15]; at 1.2 µM 6% | [15]; at 3.7 µM 24% | [15]; at 11.0 µM 35% | [15]; at 33.0 µM 19% | [15]; at 100.0 µM 31%

From PubChem BioAssay (NCI)
